RUNX1 binding intensity data for 39 sequences are collected here from the supplement of paper PMC10681739.
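Also: Full-length recombinant human ETS1 or RUNX1 bound to double-stranded 36-bp genomic probes on microarrays, detected by protein-specific primary antibody and Alexa488 secondary, spot fluorescence as median of four replicate spots.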

Chain of RUNX1 (Q01196 whole entry): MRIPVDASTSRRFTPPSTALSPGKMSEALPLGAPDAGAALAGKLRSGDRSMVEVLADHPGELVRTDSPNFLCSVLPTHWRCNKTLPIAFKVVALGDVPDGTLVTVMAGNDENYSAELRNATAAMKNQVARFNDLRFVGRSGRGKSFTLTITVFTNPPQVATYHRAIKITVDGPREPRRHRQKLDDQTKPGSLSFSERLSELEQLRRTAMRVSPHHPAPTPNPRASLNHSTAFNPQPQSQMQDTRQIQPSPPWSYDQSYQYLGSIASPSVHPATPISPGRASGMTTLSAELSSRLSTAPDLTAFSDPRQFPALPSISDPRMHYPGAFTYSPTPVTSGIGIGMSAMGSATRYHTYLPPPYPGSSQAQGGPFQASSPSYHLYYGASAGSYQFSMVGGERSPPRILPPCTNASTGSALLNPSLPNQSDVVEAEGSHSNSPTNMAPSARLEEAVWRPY

In the assay the target is RUNX1 (UniProt Q01196). Kind of assay: RUNX1 binding intensity (PBM fluorescence) in presence of ETS1, normalised to RUNX1-only experiment (arbitrary fluorescence units); higher = stronger binding. The settings on record: RUNX1 concentration 2 nM; ETS1 concentration 25 nM. On the procedure:
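Cooperative gcPBM on 36-bp genomic probes with neighbouring ETS1 and RUNX1 sites. Recombinant human RUNX1 (2 nM) was incubated alone or with ETS1 (25 nM) and detected with anti-RUNX1 antibody plus Alexa488 secondary. Values are medians over 4 replicate spots; the RUNX1+ETS1 data were normalised to the RUNX1-only data. The probes sit in constant array flanks that are not printed.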
As for AGGGCATTTCCTTTGGGGCTGGTGGTCACGGACAAC, the RUNX1 binding intensity amounted to 1430. The same measure for GGTCCGGATGTATAAAGCGCGGCCCCCTGCGGGGAG: 997; for CCACGTCCACAAAGGAAACCGCGGCCTGCCCGGGGA: 1590.

On to GCCTGAAGGACTTCCGGGAACCGCAAAGCACGGTGT, for which the RUNX1 binding intensity came out at 3430. Turning to TGCAGTCGTGAAAAAGGAAGTGGTTAAAGTGGATAC, the RUNX1 binding intensity is 1520. Turning to CCGCCGCGACACTTCCGGCGGCCACCACAGGGTATT, the RUNX1 binding intensity was 2500.

Take GCGGAGCGAGCGGCCGGATGCGGTCACCATAGAGAC: the RUNX1 binding intensity was 8090. For the sequence CTCCTCCCCCACTTCCTATTTTTACCGCAGTTGCAC, the RUNX1 binding intensity was 7610. On to TGTGAACTGACAGGATGTGGTACAAGGCTTACAAAG, for which the RUNX1 binding intensity is 1780. As to CCCTCCTCTTTCGTTTCCTAACCGCAAATTCCATCA, the RUNX1 binding intensity came out at 53700. Consider AGCTGCTGTTTTCCGGCTGCGGCACTGGATGAAGGA, for which the RUNX1 binding intensity was determined as 1350. Under ACAGGCTGTCTGCTTCCGTCAGCGGTTATTCCCTTG stands 1340. For the sequence AATGCCGGATATTGGTTCTGGTAAGCCACAAAAAAG, the RUNX1 binding intensity came to 1390. As for GGCGCGGGCTGCTTCCGGTCTGCGGGCCTGAGGAGG, the RUNX1 binding intensity was 1770. Take GCCTGCAGCTTCTTCCTGTGGCTTCTGCATCTCAGG: the RUNX1 binding intensity was 1320. For GAGTCGCTTCCGCTCCCGCCCCGCTCTGTGGCGTAG, the RUNX1 binding intensity stood at 1980. As for CCCCTCTCTCCCACTTCCTGTGGTCTCAGTCTTTGT, the RUNX1 binding intensity worked out at 4960.

As to TGCCTCACCTCACATCCGTTTGTGGCTGCCGAGTGC, the RUNX1 binding intensity was 1880. Turning to CCACCACTCTAAGCAGGATGCGGTGCGACCCAAGAG, the RUNX1 binding intensity stood at 972. For ACCTGTGTTCTGGCAGGATGTGGTTGACCTCAGCAG, the RUNX1 binding intensity came to 2700.

Take TGGAAGGCCGGAAAAGGTTTACCACCACACTCCGGT: the RUNX1 binding intensity was found to be 1320. GGACTTCCTGAAGCCAGATCGGTTTACCACAGTCAG: the RUNX1 binding intensity was 1860. Take GGCTTCCGGCGGGGTACCCTCCTCTGTGGGCGGGGC: the RUNX1 binding intensity came to 1750. GGGTGCTTCCTATAAACAATGACTCATTACCGCACT: the RUNX1 binding intensity was 976. For the sequence GTTCAGCGGACGGCTTCCTGCGGCTTGCTGGGGCCG, the RUNX1 binding intensity was found to be 1000.

Regarding GCCAGGGCAGGAAGTTGCTAACCGCCCCAGAGCAGG, the RUNX1 binding intensity was found to be 1460. With CAGTGCCAGCCGGAACTTGTGGTTCGGACCGTGGGT, the RUNX1 binding intensity was 1420. With CAGATCCGGCGTGGACGAAGCTCGGGAACCACAACA, the RUNX1 binding intensity was 1150. As to AAAGACAGGATGTGGGGGAGTGAGCCACAAGGGCCC, the RUNX1 binding intensity came out at 2080. Take ACGTTTCGGGGTTTCCGGGCCAGCGGTTTCGGGCGC: the RUNX1 binding intensity turned out to be 2050. For the sequence TGAAACCCAGCAGGATGTGGGTTAACGGCAGGGGAG, the RUNX1 binding intensity stood at 2250. The same measure for ACAGGAAGAGATATTATATCTCCCTGCGGTTGGTTT: 779; for TGGCTGTGTCCCGGAAGTGGTCATAAGCTGGGTCCC: 2470; for CCCTTCGCTTCCGCTCCGCGTTCCCACAATGCAGTG: 3700. Turning to CTTTGCTGCCGCCTTCCTGTGCGGGGCCGTGGCGGC, the RUNX1 binding intensity was found to be 1020.

With GACATGCTCCGGAAGCTTGAGGTTTTAACGTTAAGG, the RUNX1 binding intensity turned out to be 1390. On to GAGACTTTCGCTTCCGGCTGCCGCAGGCGCTTCGCT, for which the RUNX1 binding intensity was determined as 1550.

Regarding GCTTCTGAGGAAGTGCGTTTTGTGGGTAGGTGGAGT, the RUNX1 binding intensity was 878.

As to CCTGCCGAGGAAGTCCCACGTCACTGCGGTTAGAGT, the RUNX1 binding intensity is 3000.
